Eya2 phos inh: qHTS Assay for Inhibitors of the Phosphatase Activity of Eya2 | Protein phosphatase EYA2 (Homo sapiens), O00167 | recombinant Eya2, OMFP fluorescence dephosphorylation (OMFP is methylfluorescein phosphate) | Potency, µM (top dose mostly 76.9 µM), usual class: inhibitors | 0.006% of 330,000 active | AID 488837, 2010
Target sequence (O00167 whole entry, looked up): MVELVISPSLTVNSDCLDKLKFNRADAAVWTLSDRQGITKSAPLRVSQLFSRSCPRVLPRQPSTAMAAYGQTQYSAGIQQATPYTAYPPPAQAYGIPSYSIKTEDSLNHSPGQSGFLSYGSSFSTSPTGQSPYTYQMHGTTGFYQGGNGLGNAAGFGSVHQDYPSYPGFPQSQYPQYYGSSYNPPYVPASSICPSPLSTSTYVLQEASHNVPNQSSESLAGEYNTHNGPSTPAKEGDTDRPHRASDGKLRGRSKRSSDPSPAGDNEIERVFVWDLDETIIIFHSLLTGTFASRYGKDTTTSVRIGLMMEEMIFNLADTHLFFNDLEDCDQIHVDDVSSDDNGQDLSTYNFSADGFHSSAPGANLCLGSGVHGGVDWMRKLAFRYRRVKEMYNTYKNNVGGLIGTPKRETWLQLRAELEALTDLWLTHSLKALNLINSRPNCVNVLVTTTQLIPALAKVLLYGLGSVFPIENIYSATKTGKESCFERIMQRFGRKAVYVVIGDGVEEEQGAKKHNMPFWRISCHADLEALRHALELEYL
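Eya2 (0.2 uM) preincubated 10 min at ambient with compound, then OMFP substrate added at 50 uM; 10 min reaction in 50 mM HEPES pH 7.5, 50 mM NaCl, 5 uM MgCl2, 0.05% BSA, 1 mM DTT. Fluorescence read at Ex 485/Em 525 nm.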
MmCpn inh: Inhibitors of TCP-1 ring complex (TRiC) of Methanococcus maripaludis (MmCpn): qHTS; Chaperonin Mm-Cpn (Methanococcus maripaludis); AID 504842, 2011; purified Mm-Cpn ATPase, ADP Transcreener TR-FRET; Potency, µM (series often up to 76.9 µM), usual class: inhibitors; 0.031% of 330,000 active; further: nearly all actives have a fitted effect of over 80% in size
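25 nM Mm-CPN + cpd, 10 min 37°C; + 10 uM ATP, 30 min 37°C; buffer 30 mM Tris pH 7.4, 100 mM KCl, 5 mM MgCl2, 1 mM DTT; Transcreener ADP HTRF detection 30 min RT.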
p53 reactivation: qHTS assay for re-activators of p53 using a Luc reporter | H1299 p53-A138V BP100-luciferase reporter, luminescence, 24 h | Potency, µM (highest dose often 92.2 µM), hits mostly activators | 0.063% of 320,000 active | AID 504706, 2011; further: nearly all actives have a fitted effect of over 45% in size
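p53-null H1299 cells stably carrying temperature-sensitive p53-A138V and a BP100-luciferase reporter were pinned with compounds (4-point, 1:5 series) and held 24 hrs at 37 deg C. Luminescence was read 10 min after detection reagent.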
ClpP mod: qHTS Assay for Activators of ClpP | ATP-dependent Clp protease proteolytic subunit (Bacillus subtilis (strain 168)), P80244 | purified B. subtilis ClpP, FRET peptide cleavage, 20 min | Potency, µM (top dose mostly 57.5 µM) | 1.9% of 340,000 active; active means well fitted falling curve with a large enough effect; inconclusive means small, poorly fitted or top-dose-only effect; inactive means no such curve, though single readings can be large or run the other way; further: the source files actives as falling curves though it sought activators and does not explain the sign; nearly all actives have a fitted effect of over 65% in size
Target sequence (P80244 whole entry, looked up): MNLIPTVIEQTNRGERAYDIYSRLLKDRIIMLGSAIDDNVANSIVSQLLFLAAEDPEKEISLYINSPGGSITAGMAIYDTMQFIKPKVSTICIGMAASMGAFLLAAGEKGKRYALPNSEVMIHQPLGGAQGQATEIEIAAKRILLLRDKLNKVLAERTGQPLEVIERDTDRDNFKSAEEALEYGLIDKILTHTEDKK
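Purified B. subtilis ClpP, 10 microg/mL final in Tris/HCl pH8 with KCl, BSA, glycerol and Tween-20, cleaved an Abz/nitrotyrosine-quenched decapeptide. Fluorescence (ex 320, em 430) was read at 0 and 20 min at room temperature. Delta was normalized to 5.8 microM ADEP and DMSO/no-enzyme controls.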
Integrin act MD: qHTS for Activators of Integrin-Mediated Alleviation for Muscular Dystrophy; alpha7betagal myoblasts, beta-gal FDG fluorescence, 48 h; Potency, µM (top dose mostly 38.3 µM), usual class: activators; 0.064% of 350,000 active; further: nearly all actives have a fitted effect of over 60% in size
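alpha7betagal+/- myoblasts (passage 13, 250/well) treated 48 h at 37C with compounds at 1:260 dilution of DMSO stock. Lysed, then beta-galactosidase activity read as FDG fluorescence (ex 480/em 540) after 30 min, with pre-read for autofluorescence.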
USP2a block: qHTS Assay for Inhibitors of Ubiquitin-specific Protease USP2a Using CHOP2 as the Reporter; Ubiquitin carboxyl-terminal hydrolase 2 (Homo sapiens), O75604; Potency, µM (highest dose often 38.3 µM), actives largely listed as inhibitors; 0.01% of 330,000 active; AID 463254, 2010; USP2 core, Ub-CHOP2 coupled fluorogenic reporter, 485/531
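Cell-free coupled assay: 10nM USP2 core preincubated 30min RT with compound in Tris-HCl pH 8.0/CaCl2/CHAPS buffer, then 25nM Ub-CHOP2 and 25nM reporter substrate; fluorescence (Ex 485/Em 531) read after 60min RT, normalized to NEM inhibition, concentration-response curves fitted.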
Numbers stand for hits; 0 = inactive; ? = inconclusive; - = no result given; [ ] = remark or other dose. Many of the other results were omitted from the sample, so hits are more common in it than they were. Unless noted, the call rests on the fitted dose curve; in most records, active means well fitted curve in the direction sought with a large enough effect; inconclusive means small, poorly fitted or top-dose-only effect, or another doubt; inactive means no such curve, though single readings can be large; an effect the other way counts as inactive or inconclusive.

SMILES	Eya2 phos inh	MmCpn inh	p53 reactivation	ClpP mod	Integrin act MD	USP2a block
O=C(N/N=C/c1c(O)n(C2CC2)c(=S)[nH]c1=O)c1ccccc1O	0	0	6.3µM	0	0	0
Cc1nc2ccccc2c(=O)n1-c1cccc(C(F)(F)F)c1	0	0	-	28µM	0	0
CCOC(=O)c1c(NS(=O)(=O)c2ccccc2)n(CCCOC)c2nc3ccccc3nc12	0	0	0	28µM	0	0
CCOP(=O)(OCC)C(NC(=O)c1cccc([N+](=O)[O-])c1)C(Cl)(Cl)Cl (stereo not drawn)	?	0	0	32µM	0	0
O=C(Nc1ccc2nc(SCC(=O)N3CCCc4ccccc43)sc2c1)c1cccc(F)c1	-	-	-	13µM	-	-
CNP(=O)(Oc1ccccc1)OC12CC3CC(CC(C3)C1)C2 (stereo not drawn)	0	0	0	-	10µM	0
Cn1nc(-c2ccccc2)nc2c(=O)n(C)c(=O)nc1-2	-	-	-	0	-	-
COC(=O)c1c(N)n(Cc2ccc(OC)cc2)c2nc3ccccc3nc12	0	0	0	10µM	0	0
C=CCn1c(O)c(C(C)=NCCCN(C)C)c(=O)[nH]c1=O	0	0	0	14µM	0	0
CCOc1cc(-c2ccc(N)c(OCC)c2)ccc1N	0	0	0	32µM	0	0
CC(C)(C)OC(=O)N(CCc1ccccc1)Cc1ccc(OCc2cccc(NC(=O)c3ccccc3)c2)cc1	-	-	-	?	0	-
O=[N+]([O-])c1cc(C(F)(F)F)c(Cl)c([N+](=O)[O-])c1Nc1ncc(C(F)(F)F)cc1Cl	-	-	-	0	-	-
CCN1CC2(COC(=O)c3ccccc3N)CCC(OC)C34C5CC6C(OC)CC(O)(C5C6OC)C(O)(C(OC)C23)C14 (stereo not drawn)	0	0[15.4 µM]	0	16µM	0	0
CCOC(=O)CCCc1cc[c]([Sb](=[O])([OH])[OH])cc1	-	-	-	0	-	-
O=S(=O)(Nc1ccc(-c2nc3ccccc3o2)cc1)c1ccccc1	0[15.4 µM]	0	0	28µM	0	0
CCCCNC(=O)c1c(N)n(CCCOC)c2nc3ccccc3nc12	0	0	0	25µM	0	0
ClCCN(CCCl)c1ccc(C=Nc2ccncc2)cc1	-	-	-	0	-	-
O=C1OC(=O)C2C3CCC(O3)C12 (stereo not drawn)	0	0	0	-	-	0
O=C(CN1CCN(C(=O)CNC(=O)c2ccc(-c3ccccc3)cc2)CC1)Nc1ccccc1Cl	-	-	-	0	0	-
CCOC(=O)c1ccc(NC(=O)c2sc3nc4c(cc3c2N)N2CCC4CC2)cc1	-	-	-	0	-	-
Cc1cc(N(CCCl)CCCl)ccc1C=NNC(=O)Cc1cc(=O)oc2cc(O)ccc12	-	-	-	28µM	0	-
O=P(Nc1ccccc1)(Oc1ccccc1)Oc1ccccc1	0	0	0	0	0	0
CCOC(=O)c1ccccc1NC(=O)N(Cc1ccc(CC)cc1)Cc1cn[nH]c1-c1ccc(OC)cc1	-	-	-	35µM	-	-
O=C(Nc1ccccc1F)Oc1cccc(OC(=O)Nc2ccccc2F)c1	0	0	?	0	0	0
CCOP(=O)(OCC)C(NC(=O)c1cccc(C)c1)C(Cl)(Cl)Cl (stereo not drawn)	0	0	0	0	0	0
SMILES	Eya2 phos inh	MmCpn inh	p53 reactivation	ClpP mod	Integrin act MD	USP2a block
CCOc1ccccc1-n1c(O)c(C=NCCCN(CC)CC)c(=O)[nH]c1=O	0	0	0	32µM	0	0
CCCCCn1c(NC(=O)c2ccco2)c(C(=O)OCC)c2nc3ccccc3nc21	0	0	0	-	0	0
COCCNC(=O)c1c(N)n(CCC(C)C)c2nc3ccccc3nc12	0	0	0	16µM	0	0
Cc1ccccc1Cn1cccc(C(=O)Nc2cc(Cl)ccc2C#N)c1=O	-	-	-	0	-	-
COc1ccc(-n2c(=S)[nH]c3c(sc(=S)n3-c3ccccc3)c2=O)c(OC)c1	0	0	0	11µM	0	0
CCOC(=O)c1cccc(NC(=O)c2cnc(N3CCCCC3)c3ccccc23)c1	-	-	-	28µM	-	-
O=C(NCCCN1CC1)Nc1cccc2ccccc12	-	-	-	25µM	0	-
COc1ccccc1NC(=O)c1oc2ccccc2c1NC(=O)COc1cccc(C)c1	-	-	-	0	-	-
Cc1cccc(NC(=O)Oc2ccc(Cl)c3cccnc23)c1	-	-	-	0	0	-
Oc1cc2c(cc1CN1CCN(c3ccccc3F)CC1)OCO2	0	0	0	-	0	0
Cc1ccc(NC(=O)c2snnc2C)cc1Cl	0	0	0	-	0	0
COCCCNC(=O)c1c(NC(=O)c2ccco2)n(Cc2ccccc2)c2nc3ccccc3nc12	0	0	0	16µM	0	0
CC1CCCC(C)N1C(=O)CSc1nc2c(c(=O)n(C)c(=O)n2C)n1C (stereo not drawn)	0	?	0	-	0	0
Cc1ccc(OCC(=O)N2CCN(Cc3cccnc3)CC2)cc1	0	?	0	0	0	0
COc1cc([N+](=O)[O-])cc([N+](=O)[O-])c1N	-	-	-	0	-	-
Cc1nc2c(=O)n(C)c(=O)nc-2n(C)n1	35µM	0	0	0	0	0
CCOC(=O)c1ccccc1NC(=O)c1c(O)[nH]c(=O)[nH]c1=O	-	-	-	0	0	-
Cc1nn(C(C)(C)C)c(C)c1/C=N/OC(=O)Nc1ccc(Cl)c(Cl)c1	0	0	0	0	2.8µM	0
C[C@H](CO)N1C[C@H](C)[C@H](CN(C)S(=O)(=O)c2ccc(Cl)cc2)OCc2ccccc2-c2c(n(C)c3ccccc23)C1=O	-	-	-	0	0	-
Cc1ccc(CNc2cc(C)nc3nc(-c4ccc(C)cc4)nn23)cc1	-	-	-	0	-	-
Cc1cccc(OCC(=O)N2CCN(Cc3cccnc3)CC2)c1	0	0	0	28µM	0	0
O=C(Oc1ccc(Cl)c2ccccc12)N1CCCCC1	0	0	0	28µM	0	0
CNC(=O)COC(=O)c1ccc(-c2nc3ccccc3s2)s1	0	0	0	6.3µM	0	0
CCOc1ccccc1-n1c(O)c(C=NCCCn2ccnc2)c(=O)[nH]c1=O	0	0	0	0	0	0
O=C(Nc1ccc(Br)cc1C(=O)O)c1ccc2c(c1)C(=O)N(Cc1ccccc1)C2=O	0	0	?	0	0	0
Cc1cc(N(CCCl)CCCl)ccc1/C=N/NC(=O)c1ccco1	0	0	0	0	0	0

Screens from PubChem.
